“And” between values parts separate entries of the source, which are not always exact repeats. Equal entries are not always repeated. The source holds several records for some structures; these can differ, active in one and inactive in another. The source made the active and inactive calls. Rule for the calls: active = hit-call score of the fitted dose curve at least 0.9, where 1 is the maximum; inactive = score below 0.9.
Legend:
[1] = molecular target: Transcription factor E2F1 (Homo sapiens) (UniProt Q01094); assay: ATG_E2F_CIS: Attagene CIS-FACTORIAL HepG2 Assay for human E2F Transcription Factor 1 (AID 2282935); conditions: HepG2 Attagene cis-reporter, E2F reporter RNA transcripts; actives raise or lower the signal
Sequence of Transcription factor E2F1 (Homo sapiens) (Q01094 whole entry, looked up): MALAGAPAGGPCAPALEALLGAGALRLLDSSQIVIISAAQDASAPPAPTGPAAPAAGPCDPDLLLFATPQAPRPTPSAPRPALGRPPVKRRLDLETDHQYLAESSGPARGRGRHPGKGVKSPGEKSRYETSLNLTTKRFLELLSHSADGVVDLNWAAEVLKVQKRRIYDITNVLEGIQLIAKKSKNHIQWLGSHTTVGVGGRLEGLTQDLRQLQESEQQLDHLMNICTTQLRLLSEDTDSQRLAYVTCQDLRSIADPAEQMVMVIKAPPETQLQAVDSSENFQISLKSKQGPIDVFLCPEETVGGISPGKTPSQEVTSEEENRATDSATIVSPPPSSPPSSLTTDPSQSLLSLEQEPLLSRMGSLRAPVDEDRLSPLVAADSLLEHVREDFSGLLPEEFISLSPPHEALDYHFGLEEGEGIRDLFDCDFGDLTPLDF
Method in brief: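 Cis-element reporter mRNA induction in transiently transfected HepG2, 24 h exposure. Activity fitted in both directions relative to DMSO negative control.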

[2] = ATG_E_Box_CIS: Attagene CIS-FACTORIAL HepG2 Assay for human Enhancer Box (E-box) (AID 2282936); conditions: HepG2 E-box cis-reporter transcription, actives raise or lower the signal
Method in brief: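 Cells: HepG2 (human liver), transient MRTU transfection. Exposure 24 h. RNA → oligo(dT) RT → PCR → 6-FAM label → HpaI → CE. Activity fitted both directions relative to DMSO.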

[3] = ATG_M_61_CIS: Attagene CIS-FACTORIAL HepG2 Assay for M61 Transcription Factor (Internal Marker) (AID 2282937); conditions: HepG2 Attagene CIS-FACTORIAL M61 internal marker reporter; actives raise or lower the signal
Method in brief: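 HepG2 cells transiently transfected with multiplexed cis-promoter reporter units reporting endogenous transcription factor activity, measured 24 h after dosing. Reporter mRNA quantified by RT-PCR and capillary electrophoresis; bidirectional fit against DMSO baseline.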

[4] = ATG_EGR_CIS: Attagene CIS-FACTORIAL HepG2 Assay for human Early Growth Response 1 (EGR1) (AID 2282938); conditions: HepG2 Attagene CIS-FACTORIAL EGR reporter mRNA; actives raise or lower the signal
Method in brief: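 HepG2 cells transiently transfected with cis-element-driven multiplexed reporter units, dosed for 24 h. EGR1-element reporter mRNA quantified by RT-PCR, 6-FAM labelling, HpaI digestion and capillary electrophoresis; bidirectional fit versus DMSO.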

[5] = ATG_M_19_CIS: Attagene CIS-FACTORIAL HepG2 Assay for M19 Transcription Factor (Internal Marker) (AID 2282939); conditions: HepG2 Attagene CIS-FACTORIAL M19 internal marker reporter; actives raise or lower the signal
Method in brief: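 HepG2 cells transiently transfected with cis-regulated multiplexed reporter units, dosed 24 h. Reporter mRNA quantified by RT-PCR and capillary electrophoresis; internal background marker fitted bidirectionally versus DMSO.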

[6] = ATG_Ets_CIS: Attagene CIS-FACTORIAL HepG2 Assay for human Erythroblast Transformation Specific (ETS) (AID 2282941); conditions: HepG2 ETS cis-reporter transcription, actives raise or lower the signal
Method in brief: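 HepG2 cells transiently transfected with cis-promoter reporter transcription units were dosed for 24 h; reporter mRNA was measured by RT-PCR, 6-FAM primer extension, HpaI digestion and capillary electrophoresis, with bidirectional fitting against DMSO baseline.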

[7] = molecular target: Hepatocyte nuclear factor 3-beta (Homo sapiens) (UniProt Q9Y261); assay: ATG_FoxA2_CIS: Attagene CIS-FACTORIAL HepG2 Assay for human Forkhead box A2 (FOXA2) (AID 2282942); conditions: HepG2 cis-reporter transcription factor activity, 24 h; actives raise or lower the signal
Sequence of Hepatocyte nuclear factor 3-beta (Homo sapiens) (Q9Y261 whole entry, looked up): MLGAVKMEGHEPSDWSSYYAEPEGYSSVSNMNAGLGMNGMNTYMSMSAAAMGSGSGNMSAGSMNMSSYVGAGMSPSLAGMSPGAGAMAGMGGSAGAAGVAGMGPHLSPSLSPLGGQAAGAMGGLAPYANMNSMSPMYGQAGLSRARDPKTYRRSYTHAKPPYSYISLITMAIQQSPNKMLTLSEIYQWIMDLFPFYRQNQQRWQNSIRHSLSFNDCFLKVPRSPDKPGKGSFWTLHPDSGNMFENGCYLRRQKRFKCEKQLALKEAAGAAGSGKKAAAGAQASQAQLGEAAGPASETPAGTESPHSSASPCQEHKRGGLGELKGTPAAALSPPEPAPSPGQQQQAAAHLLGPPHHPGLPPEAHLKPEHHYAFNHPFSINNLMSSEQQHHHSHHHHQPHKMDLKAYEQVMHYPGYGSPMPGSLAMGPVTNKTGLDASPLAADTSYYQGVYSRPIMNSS
Method in brief: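 HepG2 transiently transfected with a multiplexed cis-promoter reporter library read endogenous FOXA2 activity. After 24 h compound exposure, reporter mRNA was quantified by RT-PCR, HpaI digestion and capillary electrophoresis. Bidirectional fit against DMSO.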

[8] = ATG_FoxO_CIS: Attagene CIS-FACTORIAL HepG2 Assay for human Forkhead box O (FoxO) (AID 2282943); conditions: HepG2 Attagene cis-reporter, FoxO element, mRNA; actives raise or lower the signal
Method in brief: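 Human hepatoma HepG2 cells carry transiently introduced reporter transcription units controlled by cis promoter elements. Chemical treatment lasted 24 h, and mRNA signal was compared with DMSO.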

[9] = ATG_GATA_CIS: Attagene CIS-FACTORIAL HepG2 Assay for human GATA Binding Protein (AID 2282944); conditions: HepG2 GATA cis-element reporter, Attagene multiplex mRNA; actives raise or lower the signal
Method in brief: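 HepG2 cells transiently transfected with multiplexed cis-element reporter units measure endogenous GATA activity; after 24 h compound exposure, reporter mRNA quantified by RT-PCR and capillary electrophoresis. Changes fitted in both directions vs DMSO.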

[10] = ATG_ERE_CIS: Attagene CIS-FACTORIAL HepG2 Assay for Estrogen Response Element (ERE) (AID 2282940); conditions: HepG2 ERE cis-reporter, Attagene RNA transcript; actives raise or lower the signal
Method in brief: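 HepG2 cells transiently transfected with multiplexed cis-element reporter units, measuring endogenous transcription factor activity; ERE reporter mRNA quantified after 24 h exposure by RT-PCR, fluorescent labelling, HpaI digestion and capillary electrophoresis. Bidirectional change versus DMSO.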

Measured: AC50

CCCCCCCCCCCCCCO
active: [1] 158 µM | [2] 129 µM | [6] 159 µM | [7] 138 µM | [9] 179 µM
inactive: [3] | [4] | [5] | [8]

c1ccc(C(O[C@@H]2CCCN(CCc3ccc4c(c3)OCO4)C2)c2ccccc2)cc1
active: [4] 33 µM | [10] 13.8 µM
inactive: [1] | [2] | [3] | [5] | [6] | [7] | [8] | [9]

Cc1ccc(S(=O)(=O)NC(=O)NN2CCCCCC2)cc1
inactive: [1] | [2] | [3] | [4] | [5] | [10] | [6] | [7] | [8] | [9]

CCc1cccc(CC)c1N
inactive: [1] | [2] | [3] | [4] | [5] | [10] | [6] | [7] | [8] | [9]

O=S(=O)(O)CCC(F)(F)C(F)(F)C(F)(F)C(F)(F)C(F)(F)C(F)(F)F
inactive: [1] | [2] | [3] | [4] | [5] | [10] | [6] | [7] | [8] | [9]

O=C(O)[C@H](O)[C@@H](O)C(=O)O
inactive: [1] | [2] | [3] | [4] | [5] | [10] | [6] | [7] | [8] | [9]

c1ccc2cc3ccccc3cc2c1
inactive: [1] | [2] | [3] | [4] | [5] | [6] | [7] | [8] | [9]

COCc1nnc(-c2ccc[n+]([O-])c2)n1-c1c(Cl)c(Cl)cc2[nH]c(=O)c(=O)[nH]c12
inactive: [1] | [2] | [3] | [4] | [5] | [10] | [6] | [7] | [8] | [9]

CCCOc1ccc(S(=O)(=O)N2CCN(CC)CC2)cc1-c1nc2c(CC)n(Cc3ccccn3)nc2c(=O)[nH]1
active: [4] 22.2 µM
inactive: [1] | [2] | [3] | [5] | [6] | [7] | [8] | [9]

C=CN1CCCC1=O
inactive: [1] | [2] | [3] | [4] | [5] | [10] | [6] | [7] | [8] | [9]

NC(=O)N1c2ccccc2C=Cc2ccccc21
inactive: [1] | [2] | [3] | [4] | [5] | [6] | [7] | [8] | [9]
active: [10] 49.9 µM

O=C(O)CO
inactive: [1] | [2] | [3] | [4] | [5] | [6] | [7] | [8] | [9]

NCC(F)(F)C(F)(F)C(F)(F)C(F)(F)F
inactive: [1] | [2] | [3] | [4] | [5] | [10] | [6] | [7] | [8] | [9]

CCc1ccc(O)c(C(C)(C)C)c1
inactive: [1] | [2] | [3] | [4] | [5] | [10] | [6] | [7] | [8] | [9]

CCCC(CCC)C(=O)O
inactive: [1] | [2] | [3] | [4] | [5] | [10] | [6] | [8] | [9]

CCCc1ccccc1
inactive: [1] | [2] | [3] | [4] | [5] | [10] | [6] | [7] | [8] | [9]

OCC(CO)(CO)CO
active: [10] 100 µM
inactive: [1] | [2] | [3] | [4] | [5] | [10] | [6] | [7] | [8] | [9]

CCCCCCCCN(C)C
inactive: [1] | [2] | [3] | [4] | [5] | [10] | [6] | [7] | [8] | [9]

CCOC(N)=O
inactive: [1] | [2] | [3] | [4] | [5] | [10] | [6] | [7] | [8] | [9]

CCCCCCCC/C=C\CCCCCCCC(=O)OC[C@@H](O)[C@H]1OC[C@H](O)[C@H]1O
inactive: [1] | [2] | [3] | [4] | [5] | [10] | [6] | [7] | [8] | [9]

Cc1nc(-c2ccccn2)ncc1C(=O)Nn1cc(C)c2cc(F)ccc21
inactive: [1] | [2] | [3] | [4] | [5] | [10] | [6] | [7] | [8] | [9]

CC(C)CCCCCCOC(=O)C1CCCCC1C(=O)OCCCCCCC(C)C (stereo not given)
inactive: [1] | [2] | [3] | [4] | [5] | [10] | [6] | [7] | [8] | [9]

CC(=O)c1ccccc1
inactive: [1] | [2] | [3] | [4] | [5] | [10] | [6] | [7] | [8] | [9]

FC(F)C(F)(F)COCC1CO1 (stereo not given)
inactive: [1] | [2] | [3] | [4] | [5] | [10] | [6] | [7] | [8] | [9]
active: [10] 118 µM

COc1cc2c(c(OC)c1OC)-c1ccc(OC)c(=O)cc1[C@@H](NC(C)=O)CC2
active: [2] 0.592 µM
inactive: [1] | [3] | [4] | [5] | [10] | [6] | [7] | [8] | [9]

O=C(O)c1cccc(C(=O)O)c1
inactive: [1] | [2] | [3] | [4] | [5] | [10] | [6] | [7] | [8] | [9]

Cc1nccn1-c1ccc(Sc2cccc(C3(C(N)=O)CCOCC3)c2)cc1
inactive: [1] | [2] | [3] | [5] | [10] | [7] | [9]
active: [4] 4.56 µM | [6] 4.05 µM | [8] 3.15 µM

CC(C)CC(C)O (stereo not given)
inactive: [1] | [2] | [3] | [4] | [5] | [10] | [6] | [7] | [8] | [9]

OC(Cn1cncn1)(Cn1cncn1)c1ccc(F)cc1F
inactive: [2] | [3] | [4] | [5] | [10] | [6] | [7] | [8] | [9]

O=S1(=O)CCCO1
inactive: [1] | [2] | [3] | [4] | [5] | [6] | [7] | [8] | [9]

Nc1ccn([C@@H]2O[C@H](CO)[C@@H](O)[C@@H]2O)c(=O)n1
inactive: [1] | [2] | [3] | [4] | [5] | [6] | [7] | [8] | [9]

O=C(NO)C1(NS(=O)(=O)c2ccc(Oc3ccc(F)cc3)cc2)CCOCC1
inactive: [1] | [2] | [3] | [4] | [5] | [6] | [7] | [8] | [9]

OC[C@H]1O[C@@H]2O[C@H]3[C@H](O)[C@@H](O)[C@@H](O[C@H]4[C@H](O)[C@@H](O)[C@@H](O[C@H]5[C@H](O)[C@@H](O)[C@@H](O[C@H]6[C@H](O)[C@@H](O)[C@@H](O[C@H]7[C@H](O)[C@@H](O)[C@@H](O[C@H]1[C@H](O)[C@H]2O)O[C@@H]7CO)O[C@@H]6CO)O[C@@H]5CO)O[C@@H]4CO)O[C@@H]3CO
inactive: [1] | [2] | [3] | [4] | [5] | [6] | [7] | [8] | [9]

NC(N)=O
inactive: [1] | [2] | [3] | [4] | [5] | [6] | [7] | [8] | [9]

CCCCCCCC1CCC(=O)O1 (stereo not given)
inactive: [2] | [3] | [4] | [5] | [10] | [6] | [7] | [8] | [9]

CCCCCCOC(=O)CC(CC(=O)OCCCCCC)(OC(=O)CCC)C(=O)OCCCCCC
inactive: [1] | [2] | [3] | [4] | [5] | [6] | [7] | [8] | [9]

FC(F)(F)C(F)(F)C(F)(F)C(F)(F)C(F)(F)C(F)(F)I
inactive: [2] | [3] | [4] | [5] | [6] | [7] | [8] | [9]
active: [10] 24 µM and 27.1 µM

C[C@]12C=CC(=O)C=C1CC[C@H]1[C@@H]3C[C@@H](O)[C@](O)(C(=O)CO)[C@@]3(C)C[C@H](O)[C@@]12F
inactive: [2] | [3] | [4] | [5] | [6] | [7] | [8] | [9]
active: [10] 17.8 µM

OCc1ccccc1
inactive: [2] | [3] | [4] | [5] | [10] | [6] | [7] | [8] | [9]

C[C@@H](Oc1ccc(CNC(=O)c2cccnc2Oc2ccc3c(c2)OCO3)c(F)c1)C(=O)O
inactive: [1] | [2] | [3] | [4] | [5] | [6] | [7] | [8] | [9]

— PubChem BioAssay (EPA / NIEHS)
